# This excerpt belongs to a sample that is enriched for hits.
# ST2 IL33 inh = inhibitors of human ST2 (IL1RL1) binding to IL-33; 2.3% of 78,000 active; inhibition, % for hits at 17 µM; AlphaLISA ST2-Fc/biotin-IL-33 interaction, 1 h; Q01638; in the data active = inhibition above about 30%
# Active calls of the source: *; i = inactive; ! = a repeat was not active.
SMILES,ST2 IL33 inh
c1ccc2c(c1)[nH]c1nc(SCCCN3CCOCC3)nnc12,i
CCCSc1nnc2c3ccccc3n(CCC)c2n1,i
COc1ccccc1NC1=CC(=NS(=O)(=O)c2ccc(C)cc2C)c2ccccc2C1=O,95%*
C=CCN1C(=O)c2ccccc2Sc2ccc(C(=O)NCc3ccccc3)cc21,i
COc1ccc(/C=C2\C(=O)N(c3cccc(Cl)c3)N=C2C)cc1Br,i
Cc1cc(Br)cc(C)c1NC(=O)CC(C)C,i
CCSc1nc2c(c(=O)n1-c1ccc(C)cc1)SCC2,33%*!
CCCCC1(C)OC(=O)C(=Cc2ccc(N(CC)CC)cc2)C(=O)O1 (stereo not drawn),33%*
Cc1sc2c(c1C)c(=O)n(CCc1ccccc1)c(=O)n2Cc1cccnc1,i
Cc1ccc(NC(=O)NC2(C)CCS(=O)(=O)C2)cc1 (stereo not drawn),i
COc1cncc(-c2ccc(O)cc2)c1,i
CC(C(=O)N1CCN(c2cccc(Cl)c2)CC1)N1C(=O)c2ccccc2C1=O (stereo not drawn),i
Cc1cc(C)[n+]2c(c1C#N)SCC2C(Br)c1ccccc1 (stereo not drawn),58%*
O=C(Nc1ncc(S(=O)(=O)c2ccc([N+](=O)[O-])cc2)s1)c1cccc(Cl)c1,i
COc1ccc(C(=O)Nc2nc3ccc(S(C)(=O)=O)cc3s2)c(OC)c1,i
CCCCN(C)CCCNC(=O)CN1C(=O)/C(=C\c2cccc(Cl)c2)Sc2ccccc21,43%*
c1ccc2c(-c3cc(NC4CCNCC4)nc4[nH]ccc34)n[nH]c2c1,46%*
COCCNC(=O)C1CC(=O)N(C2CCCCCCC2)C1 (stereo not drawn),i
CC(C)C(=O)N1c2ccccc2NC2=C(C(=O)CCC2)C1c1ccco1 (stereo not drawn),30%*
Cc1ccc(Nc2cc(C)nc(Nc3ccc(NC(=O)c4ccc(Br)o4)cc3)n2)cc1,i
CCOc1ncccc1-c1cc(N2CCOCC2)nc(N)n1,i
CC(=O)OCCn1nc(-c2ccccc2)c2ccccc2c1=O,i
COc1ccc(-c2noc([C@@H]3C[C@H](NC(=O)NC(C)C)CN3C)n2)cc1,42%*
COc1ccc(C2CC(c3cccs3)=NN2C(=O)CSc2c[nH]c3ccccc23)cc1 (stereo not drawn),i
O=Cc1cc(Cl)c(OCC(=O)O)c(Br)c1,i
SMILES,ST2 IL33 inh
O=C(NCC1CCCN(C(=O)CN2CCOC2=O)C1)c1ccc(-c2ccccc2)cc1 (stereo not drawn),i
COc1ccc(NC(=O)CSC2=Nc3ccccc3C3=NC(C(C)C)C(=O)N23)c(OC)c1 (stereo not drawn),i
COc1ccc(NC(=O)c2cc(C3CC3)on2)cc1OC,i
COc1ccc(-c2nnc(N)o2)cc1,i
Cc1ccc(-n2nc3c(c2NC(=O)C2(c4ccc(Cl)cc4)CCCC2)CS(=O)C3)cc1 (stereo not drawn),i
Cc1nn(S(=O)(=O)c2ccccc2[N+](=O)[O-])c(C)c1Sc1ccc([N+](=O)[O-])cc1,43%*
O=[N+]([O-])c1ccc(N=Cc2cc(Cl)cc(Cl)c2O)cc1,i
O=C(NC1CCCC1)c1cc(=O)[nH]c2ccc(S(=O)(=O)N3CCCCC3)cc12,i
O=C(NCc1cccs1)c1ccc(CS(=O)(=O)c2ccc(Br)cc2)o1,i
c1cn(-c2ccc(-c3noc([C@@H]4CCCN4)n3)cn2)cn1,i
COc1cccc(C2=Nn3c(nnc3-c3ccccc3)SC2)c1,i
O=c1cc2cc(O)[nH]c(=O)c2c(O)[nH]1,47%*
O=[N+]([O-])c1ccc(NCCOCCO)c(Cl)c1,i
O=C(Oc1ccc(NS(=O)(=O)c2ccc3ccccc3c2)cc1)c1ccccc1,i
Cc1nc(CC(=O)N2CCc3c(cnc(C)c3CNC(=O)/C=C/c3cccs3)C2)cs1,30%*
COc1ccc2nc(CCN(C)Cc3cc4n(n3)CCCNC4)[nH]c2c1,i
CC1=C(C(=O)Nc2ccc(C)cc2C)C(c2ccc(C(C)C)cc2)n2ncnc2N1 (stereo not drawn),i
COCCOC(=O)C1=C(C)NC2=C(C(=O)C(C(=O)OC)C(C)C2)C1c1ccc(OC)cc1 (stereo not drawn),i
Cc1nc(SCC(=O)Nc2ccc(Br)cc2)c(C#N)c2c1CCCC2,i
O=C(NCCN1CCN(c2ccccc2F)CC1)c1ccc2nc3cc(Cl)ccc3c(=O)n2c1,i
CCCSc1nc2c(c(=O)n1-c1ccc(F)cc1)SCC2,i
COc1cc(/C=C2\C(=O)N(c3ccc(Cl)c(C(=O)O)c3)N=C2C)cc(Br)c1O,75%*
OCCNc1nc(-c2ccccc2Cl)nc2ccccc12,i
